Among all 320,000 compounds or so, about 22,000 (6.9%) were called active. Roughly 27% stayed inconclusive and do not appear here. The entries come from a sample that favours actives as a whole. Unmarked numbers belong to inactive results. The call rests on the fitted dose curve; in most records, active means well fitted inhibition curve with a large enough effect; inconclusive means small, poorly fitted or top-dose-only effect, or another doubt; inactive means no such curve, though single readings can be large or run the other way.
Test: Primary qHTS for delayed death inhibitors of the malarial parasite plastid, 96 hour incubation
Conditions: P. falciparum luciferase reporter growth; series mostly up to 28.7 µM; activity change, negative = inhibition: at the top concentration
Method in brief: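 Infected RBCs, 2% Hct / 0.05% parasitemia final; luciferase-reporter P. falciparum; cpd 96 h, 37 C, 5% CO2; luciferase detection reagent; luminescence.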
On the % scale 0 is the no-effect control and ±100 the full control effect; potency means the concentration at half of the fitted maximal effect.

Structure (SMILES)	activity change, negative = inhibition	Potency
COc1ccc(N2C(=O)C(Cc3ccccc3)NC2=S)cc1 (stereo not given)	44.9%	–
CCCC(C(=O)NCc1ccco1)N(C(=O)CNS(=O)(=O)c1ccccc1)C1CCCC1 (stereo not given)	–	10.4 µM (active)
COc1ccc(CC(=O)Nc2cc(S(=O)(=O)N3CCCCC3)ccc2N2CCN(C)CC2)cc1	–	6.57 µM (active)
CC(C)(C)c1ccc(C(CC(=O)O)NS(=O)(=O)Cc2ccccc2)cc1 (stereo not given)	14.4%	–
CCC(=O)N(C)C(c1ccccc1Cl)c1nnnn1-c1c(C)cccc1C (stereo not given)	–	9.28 µM (active)
COc1cccc(CNS(=O)(=O)c2ccc3c(c2)N(C(C)=O)CCS3)c1	16.7%	–
COc1cccc(CC2(CO)CCCN(CC3=Cc4cc(OC)ccc4OC3)C2)c1 (stereo not given)	-2.4%	–
CC1(C)c2[nH]c3ccccc3c2C[C@H]2C(=O)N(N)CC(=O)N21	24.9%	–
COc1ccccc1-c1cnn2c(N3CCOCC3)cc(C)nc12	136%	–
O=C(CCC(=O)c1cccs1)NC1CCCCCC1	321%	–
Cc1cccn2c(=O)nc(SCC(=O)NCc3ccccc3Cl)nc12	-16.4%	–
COc1cccc(CN(C)CC(=O)Nc2sc3c(c2C#N)CCC3)c1	-16.4%	–
CCN1C(=O)C(=O)N(CC(=O)Nc2cc(C)ccc2C)C1=O	-1.34%	–
CSCCC(NC(=O)c1ccccc1)C(=O)N1CCCCCCC1 (stereo not given)	-26.5%	–
O=C(N/N=C/c1cc2c(cc1Br)OCO2)C1COc2ccccc2O1 (stereo not given)	–	7.38 µM (active)
O=C(COC(=O)c1ccc(F)cc1)NCCCc1ccccc1	36.7%	–
COc1cc2cc(C(=O)N/N=C/c3cccc(OC)c3OC)[nH]c2cc1OC	-29.6%	–
Cn1c(=O)c2c(nc(N3CCCCCC3)n2CC(=O)c2ccc(Br)cc2)n(C)c1=O	23.4%	–
CC1CCN(CC(=O)c2c[nH]c3ccccc23)CC1	52.6%	–
Cc1ccc2c(c1)C(c1ccccc1)N(C(=O)c1ccc(F)cc1)CC(=O)N2 (stereo not given)	24.6%	–
COc1ccccc1CNS(=O)(=O)c1cc(C(=O)NCc2ccccn2)c(Cl)cc1Cl	-11.1%	–
CCOC(=O)[C@@H]1[C@H]2COc3ccc(Br)cc3[C@H]2N2C(=O)N(c3ccc(Cl)cc3)C(=O)[C@@]12C	–	11.7 µM (active)
O=C(NC(=O)c1ccccc1)NC(=O)c1ccccc1	-27.2%	–
O=C(NCc1ccco1)C1CCCN1S(=O)(=O)c1ccccc1C(F)(F)F (stereo not given)	-14%	–
CCOCCCNC(=O)c1ccc(CS(=O)(=O)c2cccc(C(F)(F)F)c2)o1	-15.9%	–

Structure (SMILES)	activity change, negative = inhibition	Potency
COc1ccccc1N1CCN(S(=O)(=O)c2ccc3c(c2)NC(=O)CS3)CC1	–	11.7 µM (active)
COc1ccc(CNS(=O)(=O)c2ccc(-c3cnc(C4CC4)o3)cc2)cc1	–	10.4 µM (active)
O=C(Nc1ccnn1C1CCN(C/C=C/c2ccc(F)cc2)CC1)C1CCCC1	34.7%	–
Cc1ccc(CNC(=O)CCN2C(=O)[C@@H]3Cc4ccccc4CN3C2=O)cc1	-24.8%	–
COc1ccc(CCNS(=O)(=O)c2ccc(C(=O)NCc3ccco3)cc2)cc1OC	11.4% [at 5.75 µM]	–
COc1ccc(Cl)cc1C(=O)NNC(=S)NC1CCCC1	35%	–
O=C(O)C1CC(=O)N(Cc2cccnc2)C1 (stereo not given)	-6.43%	–
Cc1nc2cc3c(cc2s1)OCO3	36.3%	–
CSCCC(NC(=O)c1ccc(Cl)cc1Cl)C(=O)NNC(=O)c1csc(N2CCOCC2)n1 (stereo not given)	50.2%	–
CN(C)C(=O)c1ccc(NC(=O)COC(=O)c2cc3c(s2)CCCCC3)cc1	-11.1%	–
COc1cccc(NC(=O)c2ccc(S(=O)(=O)N(C)C)cc2)c1	4.96%	–
O=C(NCCCN1CCOCC1)c1ccc([N+](=O)[O-])cc1[N+](=O)[O-]	18.7%	–
COc1ccc(OCC(=O)Nc2ccc(NC(=O)c3ccco3)c(C)c2)cc1	-10.7%	–
COc1ccccc1OC(=O)c1ccc(C)c(S(=O)(=O)N2CCOCC2)c1	26.4%	–
CC(C)c1c(O)nc(SCCOc2ccc(Cl)cc2)[nH]c1=O	28.2%	–
O=C(C1CC1)N1N=C(c2ccc(Br)cc2)CC1(O)C(F)(F)F (stereo not given)	-6.38%	–
Cc1ccccc1OCC(=O)Nc1nnc(S(=O)(=O)N2CCCC2)s1	40.6%	–
Cc1cc(C)cc(N(CC(=O)NC2CCCC2)C(=O)CCC(=O)Nc2nccs2)c1	22.4%	–
CSc1nnc2ccc(-c3ccc(C)cc3)nn12	16.1%	–
Cc1ccc(C(=O)NCC(=O)NCc2cc(=O)n(C)c(=O)n2C)cc1	13.5%	–
Cc1ccc(NC(=O)Nc2nnc(-c3ccncc3)s2)cc1	–	9.28 µM (active)
CCOC(=O)NN1C(=O)c2ccccc2NC1c1ccccc1O (stereo not given)	–	14.7 µM (active)
Cc1cc(C)nc(NS(=O)(=O)c2ccc(N3C(=O)C4CCCCC4C3=O)cc2)n1 (stereo not given)	77.2%	–
O=C(O/N=C(/c1ccccc1)c1ccncc1)c1ccccc1[N+](=O)[O-]	8.43%	–
COc1cc(C2C(C(=O)Nc3ccccc3OC)=C(C)Nc3ncnn32)ccc1O (stereo not given)	-6.58%	–

Reference: PubChem BioAssay AID504834 (National Center for Advancing Translational Sciences (NCATS), 2011)
